Records with an inconclusive call do not appear. A call without a number means that no potency is given here. Unmarked numbers belong to inactive results. Activity calls are given as the source filed them. Unless noted, calls come from the whole dose curve; as a rule, active = well fitted curve in the direction sought with a large enough effect in the repeat runs; inconclusive = weak or mixed curves; inactive = no such curve, though single readings can be large; an effect the other way counts as inactive or inconclusive.
Tests used:
[1] = qHTS assay to identify small molecule antagonists of the estrogen related receptor (ERR) signaling pathway - cell viability counter screen (AID 1224818); note: potency is the fitted concentration of half-maximal effect;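 note: viability measured after 17.5 h of compound exposure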
In short: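 Cytotoxicity counter screen: fluorescence from CellTiter-Fluor, added after 17.5 h compound exposure at 37 C and read 30 min later. ERR cell line seeded at 2,000 cells/well, preincubated 6 h before dosing.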

[2] = qHTS assay to identify small molecule agonists of the estrogen related receptor (ERR) signaling pathway (AID 1224820)
In short: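 Following a 6 h settling period, 2,000 ERR cells per well receive DMSO-dissolved compounds by pin tool and incubate 18 h at 37 C; agonist activity is scored from One-Glo luminescence read 30 min post-addition.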

[3] = tested on: estrogen-related receptor alpha (ERRalpha) with PGC-1alpha coactivator, human; test: qHTS assay to identify small molecule antagonists of the estrogen related receptor signaling pathway with the pleiotropic PPARgamma coactivator (PGC) (AID 1224821; calls by dose curve;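 note: series mostly up to about 46 µM; lower luminescence signal means antagonism of PGC/ERR signalling; nearly all actives have a fitted effect of over 50% in size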)
In short: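 Screening used NTP's PGC/ERR cells, dosed via pin tool with compound in DMSO alongside positive and negative controls. After 18 h at 37 C, One-Glo reagent sat 30 min at room temperature before luminescence detection.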

[4] = qHTS assay to identify small molecule antagonists of the estrogen related receptor signaling pathway with the pleiotropic PPARgamma coactivator (PGC) cell viability counter screen (AID 1224822; note: potency is the fitted concentration of half-maximal effect)
In short: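 Viability counter-screen read by fluorescence intensity after 30 min with CellTiter-Fluor at 37 C; PGC/ERR reporter cells were exposed to compounds for 17.5 h at 37 C following a 6 h preincubation.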

[5] = qHTS assay to identify small molecule agonists of the estrogen related receptor signaling pathway with the pleiotropic PPARgamma coactivator (PGC) (AID 1224823)
In short: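 In this quantitative high-throughput screen, an 18 h, 37 C treatment of PGC/ERR cells with compounds in DMSO preceded a One-Glo luminescence read taken after 30 min at room temperature.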

Structure (SMILES)	Potency [1]	Potency [2]	Potency [3]	Potency [4]	Potency [5]
CC(=O)[C@H]1CCC2C3CC[C@H]4C[C@H](O)CC[C@]4(C)C3CC[C@@]21C (stereo partly specified)	inactive	inactive	inactive	inactive	inactive
CO[C@H]1CC=C2CCN3CCC4=C(CC(=O)OC4)[C@]23C1	inactive	–	–	inactive	–
CCS(=O)(=O)Nc1cccc(C(=C2CCCCC2)c2cnc[nH]2)c1	inactive	inactive	–	inactive	inactive
O=C(Cc1ccc(Cl)c(Cl)c1)N1CCCCC1CN1CCCC1 (stereo unspecified)	inactive	inactive	inactive	inactive	inactive
C[N+]1(C)CCN(c2ccccc2)CC1	inactive	inactive	inactive	inactive	inactive
Cc1sc2ccccc2c1CC1=NCCN1	inactive	inactive	inactive	inactive	inactive
Nc1cc2c(ncn2CCOCP(=O)(O)O)c(=O)[nH]1	inactive	inactive	inactive	–	inactive
CN1CCc2cccc(Cl)c2CC1	inactive	inactive	inactive	inactive	inactive
NC(Cc1cc(O)c(O)cc1O)C(=O)O (stereo unspecified)	inactive	inactive	inactive	inactive	inactive
CN1CCc2cc(O)cc3c2[C@H]1Cc1ccc(O)c(O)c1-3	inactive	inactive	inactive	–	inactive
CC[C@@]1(O)C(=O)OCc2c1cc1n(c2=O)Cc2cc3ccccc3nc2-1	inactive	inactive	–	inactive	–
Ic1ccccc1CNC1C2CCN(CC2)C1C(c1ccccc1)c1ccccc1 (stereo unspecified)	19.6 µM (active)	inactive	–	19.6 µM (active)	inactive
